The values that follow come from article PMC7862700, “An all-to-all approach to the identification of sequence-specific readers for epigenetic DNA modifications on cytosine”.

Assay in all cases: DAPPL (digital affinity profiling via proximity ligation, sequencing); 10 mM Tris-HCl pH 7.5, 50 mM NaCl, 1 mM DTT, 4% glycerol, room temperature, 30 min; GST-TFs on glutathione beads, 16-mer random dsDNA library, 0.1% formaldehyde crosslink after washing; high values mean tight binding
One assay has as its target T1, FEV (Homo sapiens, UniProt Q99581 1-238).
T1 sequence: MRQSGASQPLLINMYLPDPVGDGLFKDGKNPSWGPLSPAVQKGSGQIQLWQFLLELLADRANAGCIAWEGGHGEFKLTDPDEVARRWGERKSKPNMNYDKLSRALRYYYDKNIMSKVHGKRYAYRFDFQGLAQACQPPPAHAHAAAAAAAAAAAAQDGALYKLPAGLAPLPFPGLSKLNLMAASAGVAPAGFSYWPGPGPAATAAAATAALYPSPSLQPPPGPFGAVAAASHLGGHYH
The note with it: protein: recombinant; tags: N-terminal GST; dsDNA, one strand shown. In a few lines: (§1)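 Human transcription factors carrying a GST fusion were produced in yeast, bound to glutathione beads, tagged with DNA barcodes and pooled together with a tag-only sample. Each pool was held with 200 nmole of a random double-stranded 16-mer DNA library in Tris/NaCl/DTT/glycerol buffer for 30 min at room temperature, then washed, crosslinked in 0.1% formaldehyde, proximity-ligated with BsaI/T4 ligase (1 h, 37 °C), PCR-amplified and sequenced on an Illumina NextSeq500. Binding signal is the read frequency of each hexamer for a given factor divided by its frequency in the tag-only sample.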

The next assay deals with ETV5 (Homo sapiens, UniProt P41161 1-510). The note with it: protein: recombinant; tags: N-terminal GST; dsDNA, one strand shown. In a few lines:
as §1

The next assay deals with HSF1 (Homo sapiens, UniProt Q00613 1-529). The note with it: protein: recombinant; tags: N-terminal GST; chain copies: 3; dsDNA, one strand shown. Put shortly: as §1
Chain of HSF1 (Q00613 whole entry): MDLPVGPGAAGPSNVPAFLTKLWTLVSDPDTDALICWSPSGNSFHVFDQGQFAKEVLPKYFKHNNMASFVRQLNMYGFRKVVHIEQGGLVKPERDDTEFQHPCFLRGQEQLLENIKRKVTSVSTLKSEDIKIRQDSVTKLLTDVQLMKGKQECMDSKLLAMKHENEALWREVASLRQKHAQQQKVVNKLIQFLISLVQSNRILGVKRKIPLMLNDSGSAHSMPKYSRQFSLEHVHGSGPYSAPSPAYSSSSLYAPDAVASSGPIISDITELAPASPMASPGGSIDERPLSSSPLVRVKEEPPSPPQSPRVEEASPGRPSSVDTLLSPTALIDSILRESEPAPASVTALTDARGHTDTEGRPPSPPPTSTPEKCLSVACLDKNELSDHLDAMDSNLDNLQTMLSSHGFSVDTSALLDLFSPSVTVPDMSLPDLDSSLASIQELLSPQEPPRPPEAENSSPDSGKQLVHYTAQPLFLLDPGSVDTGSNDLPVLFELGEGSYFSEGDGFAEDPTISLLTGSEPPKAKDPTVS
Another assay addresses T2, SPIC (Homo sapiens, UniProt Q8N5J4 1-248).
T2 sequence: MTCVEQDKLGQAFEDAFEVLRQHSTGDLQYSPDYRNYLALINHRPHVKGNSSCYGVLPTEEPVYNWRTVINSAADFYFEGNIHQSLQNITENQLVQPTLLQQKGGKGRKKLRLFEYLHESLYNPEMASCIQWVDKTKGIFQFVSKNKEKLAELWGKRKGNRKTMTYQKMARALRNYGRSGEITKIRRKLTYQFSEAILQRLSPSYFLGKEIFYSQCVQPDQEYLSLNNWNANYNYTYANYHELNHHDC
The note with it: protein: recombinant; tags: N-terminal GST; dsDNA, one strand shown. Put shortly:
as §1

A further assay has as its target ELF4 (Homo sapiens, UniProt Q99607 1-663). The note with it: protein: recombinant; tags: N-terminal GST; dsDNA, one strand shown. Put shortly:
as §1

Another assay deals with T3, ELK4 (Homo sapiens, UniProt P28324-2 1-405).
T3 sequence: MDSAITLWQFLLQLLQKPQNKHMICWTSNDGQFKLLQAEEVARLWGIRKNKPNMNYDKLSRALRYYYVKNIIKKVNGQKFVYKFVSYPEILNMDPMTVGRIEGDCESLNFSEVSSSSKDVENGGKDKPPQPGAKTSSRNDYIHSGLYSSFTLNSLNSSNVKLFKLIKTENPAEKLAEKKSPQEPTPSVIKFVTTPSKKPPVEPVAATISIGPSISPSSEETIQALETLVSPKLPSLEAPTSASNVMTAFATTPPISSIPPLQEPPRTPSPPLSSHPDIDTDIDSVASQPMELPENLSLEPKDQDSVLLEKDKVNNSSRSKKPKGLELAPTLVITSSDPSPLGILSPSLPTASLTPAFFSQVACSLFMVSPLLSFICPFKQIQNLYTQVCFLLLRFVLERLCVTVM
The settings on record: protein: recombinant; tags: N-terminal GST; dsDNA, one strand shown. Put shortly: as §1

The next assay addresses T4, ETV2 (Homo sapiens, UniProt O00321 1-342).
T4 sequence: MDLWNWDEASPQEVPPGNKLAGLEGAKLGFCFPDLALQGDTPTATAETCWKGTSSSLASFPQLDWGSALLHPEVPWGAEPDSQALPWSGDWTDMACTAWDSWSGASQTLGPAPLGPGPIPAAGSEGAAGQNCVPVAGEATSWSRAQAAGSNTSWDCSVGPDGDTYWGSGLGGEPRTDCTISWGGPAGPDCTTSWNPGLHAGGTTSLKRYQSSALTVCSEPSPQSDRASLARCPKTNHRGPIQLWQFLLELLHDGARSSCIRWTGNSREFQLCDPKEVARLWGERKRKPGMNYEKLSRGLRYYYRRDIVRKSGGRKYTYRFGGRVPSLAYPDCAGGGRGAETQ
The note with it: protein: recombinant; tags: N-terminal GST; dsDNA, one strand shown. Put shortly:
as §1

The target of another assay is T5, ELF3 (Homo sapiens, UniProt P78545 1-371).
T5 sequence: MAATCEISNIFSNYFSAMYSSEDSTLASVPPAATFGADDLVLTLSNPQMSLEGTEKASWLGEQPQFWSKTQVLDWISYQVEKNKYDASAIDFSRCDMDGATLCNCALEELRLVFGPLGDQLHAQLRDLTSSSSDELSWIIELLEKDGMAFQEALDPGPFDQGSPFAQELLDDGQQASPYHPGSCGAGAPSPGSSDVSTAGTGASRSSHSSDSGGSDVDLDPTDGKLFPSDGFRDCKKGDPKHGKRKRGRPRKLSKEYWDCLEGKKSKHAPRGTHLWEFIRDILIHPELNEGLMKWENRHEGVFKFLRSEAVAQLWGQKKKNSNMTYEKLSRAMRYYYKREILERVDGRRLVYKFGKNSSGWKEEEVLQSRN
The settings on record: protein: recombinant; tags: N-terminal GST; dsDNA, one strand shown. Put shortly: as §1

The target of another assay is CRX (Homo sapiens, UniProt O43186 1-299). The settings on record: protein: recombinant; tags: N-terminal GST; dsDNA, one strand shown. Put shortly:
as §1

In another assay the target is ETV1 (Homo sapiens, UniProt P50549 1-477). The settings on record: protein: recombinant; tags: N-terminal GST; dsDNA, one strand shown. In a few lines: as §1
Chain of ETV1 (P50549 whole entry): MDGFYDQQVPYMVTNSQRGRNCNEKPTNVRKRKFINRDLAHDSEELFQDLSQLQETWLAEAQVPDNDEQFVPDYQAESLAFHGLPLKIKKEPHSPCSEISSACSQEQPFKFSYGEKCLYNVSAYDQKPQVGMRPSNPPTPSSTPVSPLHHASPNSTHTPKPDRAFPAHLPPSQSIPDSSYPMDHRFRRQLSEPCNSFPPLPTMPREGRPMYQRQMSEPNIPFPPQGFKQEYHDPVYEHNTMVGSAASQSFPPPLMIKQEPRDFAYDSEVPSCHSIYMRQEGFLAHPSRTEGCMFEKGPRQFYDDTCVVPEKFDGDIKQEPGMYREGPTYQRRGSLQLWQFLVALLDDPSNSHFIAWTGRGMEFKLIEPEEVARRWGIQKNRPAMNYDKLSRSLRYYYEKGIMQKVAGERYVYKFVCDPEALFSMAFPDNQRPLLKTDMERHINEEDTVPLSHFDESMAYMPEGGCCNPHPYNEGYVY
The next assay deals with T6, ERF (Homo sapiens, UniProt P50548 1-548).
T6 sequence: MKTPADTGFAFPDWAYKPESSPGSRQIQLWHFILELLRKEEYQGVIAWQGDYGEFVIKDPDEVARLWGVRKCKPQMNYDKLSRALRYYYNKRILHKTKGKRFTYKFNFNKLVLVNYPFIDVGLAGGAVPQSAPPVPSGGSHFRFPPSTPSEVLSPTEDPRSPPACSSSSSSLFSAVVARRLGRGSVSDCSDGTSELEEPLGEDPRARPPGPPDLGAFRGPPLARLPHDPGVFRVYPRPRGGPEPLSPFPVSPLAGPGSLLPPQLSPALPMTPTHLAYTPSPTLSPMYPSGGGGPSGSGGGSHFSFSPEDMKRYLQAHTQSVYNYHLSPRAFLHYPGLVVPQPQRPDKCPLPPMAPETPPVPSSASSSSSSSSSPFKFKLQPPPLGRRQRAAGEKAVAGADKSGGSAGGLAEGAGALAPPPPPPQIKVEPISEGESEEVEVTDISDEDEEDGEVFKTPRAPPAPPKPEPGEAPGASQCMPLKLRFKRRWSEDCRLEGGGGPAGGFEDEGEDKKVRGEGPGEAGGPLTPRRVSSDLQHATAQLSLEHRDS
The note with it: protein: recombinant; tags: N-terminal GST; dsDNA, one strand shown. Put shortly: as §1

Another assay has as its target T7, ETV3L (Homo sapiens, UniProt Q6ZN32 1-361).
T7 sequence: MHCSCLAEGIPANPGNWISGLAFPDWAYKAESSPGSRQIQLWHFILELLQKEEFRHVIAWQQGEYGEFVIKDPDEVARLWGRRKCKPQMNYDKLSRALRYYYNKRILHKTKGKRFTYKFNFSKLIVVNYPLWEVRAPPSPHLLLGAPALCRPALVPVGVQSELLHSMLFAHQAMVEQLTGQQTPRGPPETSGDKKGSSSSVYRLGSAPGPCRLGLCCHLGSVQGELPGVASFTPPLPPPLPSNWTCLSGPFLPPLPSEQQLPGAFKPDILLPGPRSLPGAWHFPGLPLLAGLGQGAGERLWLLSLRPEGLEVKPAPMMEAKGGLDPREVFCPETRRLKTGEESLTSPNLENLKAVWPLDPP
The note with it: protein: recombinant; tags: N-terminal GST; dsDNA, one strand shown. Put shortly: as §1

A further assay addresses T8, ETS2 (Homo sapiens, UniProt P15036 1-469).
T8 sequence: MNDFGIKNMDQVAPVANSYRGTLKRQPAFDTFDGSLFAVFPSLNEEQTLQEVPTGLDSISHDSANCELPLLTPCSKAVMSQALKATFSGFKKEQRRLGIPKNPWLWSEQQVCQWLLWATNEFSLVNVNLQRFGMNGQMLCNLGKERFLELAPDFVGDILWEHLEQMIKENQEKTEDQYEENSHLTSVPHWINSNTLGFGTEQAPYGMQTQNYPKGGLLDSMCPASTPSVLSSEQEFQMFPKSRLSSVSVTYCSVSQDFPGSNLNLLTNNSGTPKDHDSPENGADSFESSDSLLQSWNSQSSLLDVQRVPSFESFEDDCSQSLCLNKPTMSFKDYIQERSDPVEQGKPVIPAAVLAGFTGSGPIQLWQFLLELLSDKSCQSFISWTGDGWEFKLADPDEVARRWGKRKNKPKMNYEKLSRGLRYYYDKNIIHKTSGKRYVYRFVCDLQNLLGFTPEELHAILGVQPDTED
The settings on record: protein: recombinant; tags: N-terminal GST; dsDNA, one strand shown. In a few lines:
as §1

In the next assay the target is T9, SPDEF (Homo sapiens, UniProt O95238 1-335).
T9 sequence: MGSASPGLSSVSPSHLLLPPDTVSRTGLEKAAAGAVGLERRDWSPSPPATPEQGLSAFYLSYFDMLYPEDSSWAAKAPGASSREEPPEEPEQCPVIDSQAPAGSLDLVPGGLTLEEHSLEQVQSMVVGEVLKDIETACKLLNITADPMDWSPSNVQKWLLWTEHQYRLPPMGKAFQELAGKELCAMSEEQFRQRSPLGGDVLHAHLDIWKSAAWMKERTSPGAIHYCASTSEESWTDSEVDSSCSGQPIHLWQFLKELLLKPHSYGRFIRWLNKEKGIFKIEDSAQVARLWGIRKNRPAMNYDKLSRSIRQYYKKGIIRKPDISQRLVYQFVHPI
The settings on record: protein: recombinant; tags: N-terminal GST; dsDNA, one strand shown. In a few lines:
as §1

Another assay has as its target T10, ETV7 (Homo sapiens, UniProt Q9Y603 1-341).
T10 sequence: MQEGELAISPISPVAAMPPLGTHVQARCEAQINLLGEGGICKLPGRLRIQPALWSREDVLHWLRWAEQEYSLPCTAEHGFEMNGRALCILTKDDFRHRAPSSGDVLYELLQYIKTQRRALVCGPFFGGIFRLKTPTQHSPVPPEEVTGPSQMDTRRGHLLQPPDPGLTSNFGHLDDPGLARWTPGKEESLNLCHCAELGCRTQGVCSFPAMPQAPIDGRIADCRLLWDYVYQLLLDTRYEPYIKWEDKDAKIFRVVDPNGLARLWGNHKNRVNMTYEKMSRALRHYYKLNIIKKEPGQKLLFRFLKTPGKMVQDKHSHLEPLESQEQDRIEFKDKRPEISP
The settings on record: protein: recombinant; tags: N-terminal GST; dsDNA, one strand shown. Put shortly:
as §1

The next assay deals with T11, ELF5 (Homo sapiens, UniProt Q9UKW6-2 1-255).
T11 sequence: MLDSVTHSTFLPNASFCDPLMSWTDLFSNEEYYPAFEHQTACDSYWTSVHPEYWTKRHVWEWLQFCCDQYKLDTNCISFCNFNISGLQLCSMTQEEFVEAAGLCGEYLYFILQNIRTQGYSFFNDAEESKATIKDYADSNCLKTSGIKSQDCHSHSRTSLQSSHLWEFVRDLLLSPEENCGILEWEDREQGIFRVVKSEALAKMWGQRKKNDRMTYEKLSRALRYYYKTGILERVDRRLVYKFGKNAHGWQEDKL
The note with it: protein: recombinant; tags: N-terminal GST; dsDNA, one strand shown. In a few lines: as §1

The target of another assay is T12, ETV3 (Homo sapiens, UniProt P41162-2 1-143).
T12 sequence: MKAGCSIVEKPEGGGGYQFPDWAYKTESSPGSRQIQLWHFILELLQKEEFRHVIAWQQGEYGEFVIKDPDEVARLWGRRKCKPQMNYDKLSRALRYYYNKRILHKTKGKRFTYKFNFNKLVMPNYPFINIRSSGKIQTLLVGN
The note with it: protein: recombinant; tags: N-terminal GST; dsDNA, one strand shown. In a few lines: as §1

The target of the next assay is ETV6 (Homo sapiens, UniProt P41212 1-452). The settings on record: protein: recombinant; tags: N-terminal GST; dsDNA, one strand shown. Put shortly:
as §1

Chain of ETV6 (P41212 whole entry): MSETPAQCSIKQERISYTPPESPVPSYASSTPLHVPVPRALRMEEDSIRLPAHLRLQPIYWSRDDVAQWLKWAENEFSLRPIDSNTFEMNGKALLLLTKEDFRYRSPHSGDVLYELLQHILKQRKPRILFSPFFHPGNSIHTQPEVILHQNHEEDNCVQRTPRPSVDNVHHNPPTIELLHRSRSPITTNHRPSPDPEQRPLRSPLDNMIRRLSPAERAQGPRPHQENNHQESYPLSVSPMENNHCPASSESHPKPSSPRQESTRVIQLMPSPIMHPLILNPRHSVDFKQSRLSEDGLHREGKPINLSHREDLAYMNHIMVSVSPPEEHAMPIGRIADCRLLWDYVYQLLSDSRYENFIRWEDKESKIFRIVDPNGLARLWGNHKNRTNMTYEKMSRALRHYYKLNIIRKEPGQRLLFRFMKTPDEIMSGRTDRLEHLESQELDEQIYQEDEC
Chain of ELF4 (Q99607 whole entry): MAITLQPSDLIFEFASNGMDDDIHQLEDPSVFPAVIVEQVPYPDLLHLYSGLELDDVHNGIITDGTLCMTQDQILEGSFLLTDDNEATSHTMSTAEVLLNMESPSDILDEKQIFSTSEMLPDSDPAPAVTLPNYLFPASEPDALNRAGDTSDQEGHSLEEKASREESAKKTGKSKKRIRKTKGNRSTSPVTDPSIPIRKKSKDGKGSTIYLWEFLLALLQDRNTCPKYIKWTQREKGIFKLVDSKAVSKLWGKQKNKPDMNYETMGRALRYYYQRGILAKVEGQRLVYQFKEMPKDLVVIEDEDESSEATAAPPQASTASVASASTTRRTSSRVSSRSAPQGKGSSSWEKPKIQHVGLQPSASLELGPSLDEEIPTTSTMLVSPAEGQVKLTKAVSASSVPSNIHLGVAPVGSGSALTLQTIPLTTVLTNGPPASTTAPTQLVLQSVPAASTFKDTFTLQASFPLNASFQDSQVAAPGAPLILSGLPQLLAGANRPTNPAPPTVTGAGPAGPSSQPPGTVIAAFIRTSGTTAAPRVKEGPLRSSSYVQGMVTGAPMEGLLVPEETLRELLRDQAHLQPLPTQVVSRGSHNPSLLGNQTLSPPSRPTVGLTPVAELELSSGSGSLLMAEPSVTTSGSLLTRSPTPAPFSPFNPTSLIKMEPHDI
Chain of CRX (O43186 whole entry): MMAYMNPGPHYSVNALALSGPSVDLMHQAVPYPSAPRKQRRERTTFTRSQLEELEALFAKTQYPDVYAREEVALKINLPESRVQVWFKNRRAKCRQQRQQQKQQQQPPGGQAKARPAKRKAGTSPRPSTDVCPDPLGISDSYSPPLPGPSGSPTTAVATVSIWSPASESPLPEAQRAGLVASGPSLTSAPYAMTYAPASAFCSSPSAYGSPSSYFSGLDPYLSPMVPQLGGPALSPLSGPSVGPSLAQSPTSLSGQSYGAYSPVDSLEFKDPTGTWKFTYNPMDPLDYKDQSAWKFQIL
Chain of ETV5 (P41161 whole entry): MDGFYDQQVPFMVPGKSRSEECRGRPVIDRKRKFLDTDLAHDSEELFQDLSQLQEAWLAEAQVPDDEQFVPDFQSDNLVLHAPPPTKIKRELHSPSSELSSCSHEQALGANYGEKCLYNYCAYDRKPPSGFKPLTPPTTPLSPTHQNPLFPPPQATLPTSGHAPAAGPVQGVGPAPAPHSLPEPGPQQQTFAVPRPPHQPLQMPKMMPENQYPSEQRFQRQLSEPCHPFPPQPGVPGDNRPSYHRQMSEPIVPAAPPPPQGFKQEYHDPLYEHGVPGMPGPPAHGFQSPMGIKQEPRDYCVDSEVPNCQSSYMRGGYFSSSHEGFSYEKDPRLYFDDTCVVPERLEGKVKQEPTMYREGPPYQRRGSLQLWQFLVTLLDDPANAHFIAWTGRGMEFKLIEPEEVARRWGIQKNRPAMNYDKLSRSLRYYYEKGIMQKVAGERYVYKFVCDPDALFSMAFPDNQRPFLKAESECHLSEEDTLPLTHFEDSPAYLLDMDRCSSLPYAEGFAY

For the sequence TTAAAA, the binding signal in the assay with FEV was 1.16 fold enrichment (6-mer frequency, TF over GST control); with ETV5, 1.14 fold enrichment (6-mer frequency, TF over GST control); with HSF1, 1.87 fold enrichment (6-mer frequency, TF over GST control); with SPIC it was 1.28 fold enrichment (6-mer frequency, TF over GST control); with ELF4 it was 1.19 fold enrichment (6-mer frequency, TF over GST control); in the assay with ELK4, 1.27 fold enrichment (6-mer frequency, TF over GST control). The binding signal was 1.25 fold enrichment (6-mer frequency, TF over GST control) with ETV2; 1.24 fold enrichment (6-mer frequency, TF over GST control) in the assay with ELF3; 2.69 fold enrichment (6-mer frequency, TF over GST control) in the assay with CRX; 1.22 fold enrichment (6-mer frequency, TF over GST control) with ETV1; 1.3 fold enrichment (6-mer frequency, TF over GST control) with ERF; 1.27 fold enrichment (6-mer frequency, TF over GST control) with ETV3L. In addition, the binding signal with ETS2 was 1.17 fold enrichment (6-mer frequency, TF over GST control); with SPDEF it was 1.15 fold enrichment (6-mer frequency, TF over GST control); with ETV7, 1.26 fold enrichment (6-mer frequency, TF over GST control); with ELF5, 1.11 fold enrichment (6-mer frequency, TF over GST control); with ETV3, 1.17 fold enrichment (6-mer frequency, TF over GST control); with ETV6, 1.19 fold enrichment (6-mer frequency, TF over GST control).
